# According to the supplement of paper PMC12282887:
# ± gives the standard deviation of the averaged measurements.
# Assays:
# Test in all cases: promoter activity interaction Z-score (Lux/OD deviation from empty-vector control); higher = stronger promoter induction by the compound
# [1] = system: E. coli BW25113 acrABp lux reporter
# Method in brief: (§1)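 Reporter strains of E. coli BW25113 grew at 37°C in 40 µl LB Lennox in 384-well plates. Readings of OD600 and luminescence were taken every 30 min over 12 h, integrated over 0–8 h (wild type) or 1–9 h (deletion strains), and wells below 10% of the median growth value were excluded. Scores are Z-transformed residuals of growth-normalised luminescence from a fit against a control.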
# [2] = system: E. coli BW25113 micFp lux reporter
# Method in brief: as §1
# [3] = system: E. coli BW25113 ompFp lux reporter
# Method in brief: as §1
# [4] = system: E. coli BW25113 robp lux reporter
# Method in brief: as §1
# [5] = system: E. coli BW25113 soxSp lux reporter
# Method in brief: as §1
# [6] = system: E. coli BW25113 tolCp lux reporter
# Method in brief: as §1
# [7] = system: E. coli BW25113 marRABp lux reporter
# Method in brief: as §1
# [8] = 0.0012 µg/ml, genetic background: wild type
# [9] = 0.0012 µg/ml, genetic background: ΔmarA
# [10] = 0.0012 µg/ml, genetic background: Δrob
# [11] = 0.0012 µg/ml, genetic background: ΔsoxS
# [12] = 0.0025 µg/ml, genetic background: wild type
# [13] = 0.0025 µg/ml, genetic background: ΔmarA
# [14] = 0.0025 µg/ml, genetic background: Δrob
# [15] = 0.0025 µg/ml, genetic background: ΔsoxS
# [16] = 0.005 µg/ml, genetic background: wild type
# [17] = 0.005 µg/ml, genetic background: ΔmarA
# [18] = 0.005 µg/ml, genetic background: Δrob
# [19] = 0.005 µg/ml, genetic background: ΔsoxS
# [20] = 0.0099 µg/ml, genetic background: wild type
# [21] = 0.0099 µg/ml, genetic background: ΔmarA
# [22] = 0.0099 µg/ml, genetic background: Δrob
# [23] = 0.0099 µg/ml, genetic background: ΔsoxS
# [24] = 0.62 µg/ml, genetic background: wild type
# [25] = 0.62 µg/ml, genetic background: ΔmarA
# [26] = 0.62 µg/ml, genetic background: Δrob
# [27] = 0.62 µg/ml, genetic background: ΔsoxS
# [28] = 1.2 µg/ml, genetic background: wild type
# [29] = 2.5 µg/ml, genetic background: wild type
smiles,measurement,setting,value
O=C(O)c1cn(C2CC2)c2cc(N3CCNCC3)c(F)cc2c1=O [Ciprofloxacin],promoter activity interaction Z-score,[1]; [8],-0.0508 ± 0.0034
same,promoter activity interaction Z-score,[1]; [9],0.353 ± 0.13
same,promoter activity interaction Z-score,[1]; [10],0.173 ± 0.043
same,promoter activity interaction Z-score,[1]; [11],0.42 ± 0.15
same,promoter activity interaction Z-score,[1]; [12],0.086 ± 0.043
same,promoter activity interaction Z-score,[1]; [13],0.398 ± 0.6
same,promoter activity interaction Z-score,[1]; [14],0.0723 ± 0.032
same,promoter activity interaction Z-score,[1]; [15],0.345 ± 0.36
same,promoter activity interaction Z-score,[1]; [16],-0.0602 ± 0.085
same,promoter activity interaction Z-score,[1]; [17],0.14 ± 0.38
same,promoter activity interaction Z-score,[1]; [18],-0.262 ± 0.024
same,promoter activity interaction Z-score,[1]; [19],0.245 ± 0.15
same,promoter activity interaction Z-score,[1]; [20],3.2 ± 0.99
same,promoter activity interaction Z-score,[2]; [8],-0.234 ± 0.19
same,promoter activity interaction Z-score,[2]; [9],0.0327 ± 0.0091
same,promoter activity interaction Z-score,[2]; [10],-0.0152 ± 0.072
same,promoter activity interaction Z-score,[2]; [11],0.0125 ± 0.049
same,promoter activity interaction Z-score,[2]; [12],-0.177 ± 0.22
same,promoter activity interaction Z-score,[2]; [13],0.0702 ± 0.0035
same,promoter activity interaction Z-score,[2]; [14],0.0396 ± 0.11
same,promoter activity interaction Z-score,[2]; [15],0.236 ± 0.43
same,promoter activity interaction Z-score,[2]; [16],0.0988 ± 0.0042
same,promoter activity interaction Z-score,[2]; [17],0.222 ± 0.086
same,promoter activity interaction Z-score,[2]; [18],0.149 ± 0.08
same,promoter activity interaction Z-score,[2]; [19],0.0364 ± 0.036
same,promoter activity interaction Z-score,[2]; [20],-0.518 ± 0.27
same,promoter activity interaction Z-score,[2]; [21],-0.126 ± 0.0091
same,promoter activity interaction Z-score,[2]; [22],-0.163
same,promoter activity interaction Z-score,[2]; [23],-0.0606 ± 0.43
same,promoter activity interaction Z-score,[3]; [8],-0.438 ± 0.12
same,promoter activity interaction Z-score,[3]; [9],-0.0468 ± 0.33
same,promoter activity interaction Z-score,[3]; [10],-0.155 ± 0.71
same,promoter activity interaction Z-score,[3]; [11],0.116 ± 0.044
same,promoter activity interaction Z-score,[3]; [12],-0.471 ± 0.096
same,promoter activity interaction Z-score,[3]; [13],-0.00111 ± 0.52
same,promoter activity interaction Z-score,[3]; [14],-0.691 ± 0.58
same,promoter activity interaction Z-score,[3]; [15],0.136 ± 0.14
same,promoter activity interaction Z-score,[3]; [16],-0.511 ± 0.028
same,promoter activity interaction Z-score,[3]; [17],-0.0342 ± 0.14
same,promoter activity interaction Z-score,[3]; [18],-0.495 ± 0.56
same,promoter activity interaction Z-score,[3]; [19],-0.279 ± 0.43
same,promoter activity interaction Z-score,[3]; [20],-0.587 ± 0.72
same,promoter activity interaction Z-score,[4]; [8],0.0678 ± 0.12
same,promoter activity interaction Z-score,[4]; [9],0.253 ± 0.13
same,promoter activity interaction Z-score,[4]; [10],0.0957 ± 0.66
same,promoter activity interaction Z-score,[4]; [11],1.22 ± 0.77
same,promoter activity interaction Z-score,[4]; [12],0.3 ± 0.26
same,promoter activity interaction Z-score,[4]; [13],-0.0277 ± 0.16
same,promoter activity interaction Z-score,[4]; [14],0.0548 ± 0.78
same,promoter activity interaction Z-score,[4]; [15],1.24 ± 1.1
same,promoter activity interaction Z-score,[4]; [16],0.247 ± 0.46
same,promoter activity interaction Z-score,[4]; [17],0.267 ± 0.41
same,promoter activity interaction Z-score,[4]; [18],-0.0594 ± 0.79
same,promoter activity interaction Z-score,[4]; [19],0.171 ± 0.16
same,promoter activity interaction Z-score,[4]; [20],-0.624 ± 0.76
same,promoter activity interaction Z-score,[4]; [21],-0.611
same,promoter activity interaction Z-score,[5]; [8],-0.0335 ± 0.15
same,promoter activity interaction Z-score,[5]; [9],0.12 ± 0.047
same,promoter activity interaction Z-score,[5]; [10],0.0163 ± 0.22
same,promoter activity interaction Z-score,[5]; [11],0.466 ± 0.26
same,promoter activity interaction Z-score,[5]; [12],-0.17 ± 0.048
same,promoter activity interaction Z-score,[5]; [13],0.0948 ± 0.18
same,promoter activity interaction Z-score,[5]; [14],-0.0974 ± 0.25
same,promoter activity interaction Z-score,[5]; [15],0.326 ± 0.014
same,promoter activity interaction Z-score,[5]; [16],0.14 ± 0.19
same,promoter activity interaction Z-score,[5]; [17],0.125 ± 0.098
same,promoter activity interaction Z-score,[5]; [18],0.0524 ± 0.27
same,promoter activity interaction Z-score,[5]; [19],0.682 ± 0.7
same,promoter activity interaction Z-score,[5]; [20],0.127 ± 0.063
same,promoter activity interaction Z-score,[5]; [21],0.0874 ± 0.13
same,promoter activity interaction Z-score,[5]; [22],-0.378 ± 0.17
same,promoter activity interaction Z-score,[5]; [23],3.89 ± 2.3
same,promoter activity interaction Z-score,[6]; [8],0.3 ± 0.42
same,promoter activity interaction Z-score,[6]; [9],0.215 ± 0.83
same,promoter activity interaction Z-score,[6]; [10],-0.563 ± 1
same,promoter activity interaction Z-score,[6]; [11],0.363 ± 0.45
same,promoter activity interaction Z-score,[6]; [12],0.307 ± 0.13
same,promoter activity interaction Z-score,[6]; [13],-0.633 ± 0.058
same,promoter activity interaction Z-score,[6]; [14],-0.452 ± 0.41
same,promoter activity interaction Z-score,[6]; [15],0.599 ± 0.74
same,promoter activity interaction Z-score,[6]; [16],0.224 ± 0.038
same,promoter activity interaction Z-score,[6]; [17],0.452 ± 0.24
same,promoter activity interaction Z-score,[6]; [18],-0.267 ± 1.4
same,promoter activity interaction Z-score,[6]; [19],0.965 ± 0.61
same,promoter activity interaction Z-score,[6]; [20],-0.238 ± 0.84
same,promoter activity interaction Z-score,[6]; [21],0.207 ± 0.2
same,promoter activity interaction Z-score,[6]; [22],-2.22 ± 0.97
same,promoter activity interaction Z-score,[6]; [23],1.85 ± 0.19
CC(=O)C(NC(=O)C(C)C(O)C(C)NC(=O)C(NC(=O)c1nc(C(CC(N)=O)NCC(N)C(N)=O)nc(N)c1C)C(O[C@@H]1O[C@@H](CO)[C@@H](O)[C@H](O)[C@]1(C)O[C@@H]1OC(CO)[C@H](O)[C@](O)(C(N)=O)[C@H]1O)c1cnc[nH]1)C(=O)NCCC1=NC(c2nc(C(N)=O)cs2)CS1 (stereo partly specified) [Phleomycin],promoter activity interaction Z-score,[1]; [24],1.07 ± 0.23
same,promoter activity interaction Z-score,[1]; [25],-0.273 ± 0.32
same,promoter activity interaction Z-score,[1]; [26],1.04
same,promoter activity interaction Z-score,[1]; [27],0.298 ± 1.3
same,promoter activity interaction Z-score,[1]; [28],2.12
same,promoter activity interaction Z-score,[7]; [24],1.05 ± 0.22
same,promoter activity interaction Z-score,[7]; [25],2.57
same,promoter activity interaction Z-score,[7]; [26],1.98
same,promoter activity interaction Z-score,[7]; [27],1.57
same,promoter activity interaction Z-score,[7]; [28],2.71 ± 0.25
same,promoter activity interaction Z-score,[2]; [24],-0.476 ± 0.019
same,promoter activity interaction Z-score,[2]; [25],-0.254 ± 0.023
same,promoter activity interaction Z-score,[2]; [26],-0.0516 ± 0.18
same,promoter activity interaction Z-score,[2]; [27],-0.651 ± 0.16
same,promoter activity interaction Z-score,[2]; [28],-1.14 ± 0.14
same,promoter activity interaction Z-score,[2]; [29],-0.981 ± 0.31
same,promoter activity interaction Z-score,[3]; [24],1.83 ± 0.41
same,promoter activity interaction Z-score,[3]; [25],0.799 ± 2
same,promoter activity interaction Z-score,[3]; [26],-0.998
same,promoter activity interaction Z-score,[3]; [27],1.46 ± 2.8
same,promoter activity interaction Z-score,[3]; [28],-0.554
same,promoter activity interaction Z-score,[4]; [24],-0.5306 ± 0.0049
same,promoter activity interaction Z-score,[4]; [25],-0.313 ± 0.067
same,promoter activity interaction Z-score,[4]; [26],-1.12
same,promoter activity interaction Z-score,[4]; [27],-0.519 ± 0.41
same,promoter activity interaction Z-score,[4]; [28],-0.94 ± 0.28
same,promoter activity interaction Z-score,[5]; [24],0.286 ± 0.032
same,promoter activity interaction Z-score,[5]; [25],-0.0997 ± 0.0027
same,promoter activity interaction Z-score,[5]; [26],-0.106 ± 0.024
same,promoter activity interaction Z-score,[5]; [27],3.11 ± 2.5
same,promoter activity interaction Z-score,[5]; [28],-0.481 ± 0.012
same,promoter activity interaction Z-score,[5]; [29],-0.666 ± 0.31
same,promoter activity interaction Z-score,[6]; [24],-0.425 ± 0.84
same,promoter activity interaction Z-score,[6]; [25],-0.832 ± 0.55
same,promoter activity interaction Z-score,[6]; [26],-0.362 ± 0.33
same,promoter activity interaction Z-score,[6]; [27],0.481 ± 0.63
same,promoter activity interaction Z-score,[6]; [28],-0.433 ± 0.62
same,promoter activity interaction Z-score,[6]; [29],-1.33 ± 1.2
